# Reference: PubChem BioAssay (NCI)
# About 79,000 compounds went through this panel and 15% of them were active in at least one assay; those are over-represented in the sample as a whole. A number with no mark means an inactive call. The source made the active and inactive calls. Cut-off read from the data, not from the text of the source: active = growth inhibition above about 70%; inactive = the rest.
# Test: NCI Yeast Anticancer Drug Screen. Data for the sgs1 mgt1 strain (AID 161);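 note: 0% = growth of cultures given vehicle only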
# Conditions: S. cerevisiae sgs1 mgt1 strain, at 50.0 µM, active compounds read high
# Summary of the method: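 Mutant yeast exposed to compound; growth scored against vehicle-only wells.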
row,SMILES,growth inhibition
1,OC1C2COc3nc4ccccc4n3C(O2)C1O (stereo not given),-10.4%
2,CN(C)CC1Cc2ccsc2C1=O (stereo not given),99.4% (active)
3,CCCC(O)C[N+](=O)[O-] (stereo not given),15.2%
4,CC1=NC(C)=C(/C(C)=N/NC(=O)c2ccccc2O)C(C)/C1=C(/C)NNC(=O)c1ccccc1O (stereo not given),81.1% (active)
5,O=[N+]([O-])c1cccc(S(=O)(=O)N/N=C/c2cc(I)cc([N+](=O)[O-])c2O)c1,34.5%
6,CNC(=O)OC(C)CN1c2ccccc2Sc2ccc(Cl)cc21 (stereo not given),90.9% (active)
7,O=[N+]([O-])c1ccc(NSc2ccccc2)cc1,90.2% (active)
8,CCOc1ccc2c(c1)nc1ccccc1[n+]2CC,41.4%
9,O=C1C=CC(=O)c2c(O)c(N3CCN(CCO)CC3)c(Cl)c(O)c21,90.7% (active)
10,O=C1CSC(c2cccc([N+](=O)[O-])c2)N1c1ccc(-c2ccc(-n3c(-c4ccccc4)nc4ccccc4c3=O)cc2)cc1 (stereo not given),-29.4%
11,CCC(=O)c1ccc2ccc3ccccc3c2c1,65.2%
12,N#CSCc1c(Cl)cccc1Cl,82.7% (active)
13,O=[N+]([O-])/C(C(Cl)=C(Cl)Cl)=C(/Sc1ccccc1)N1CCOCC1,85.8% (active)
14,COc1c2occc2c(OC)c2c(C)c(C(=O)OCCN3CCOCC3)oc12,28.1%
15,COc1cnn(-c2ccccc2)c(=O)c1SCc1ccc(Cl)c(Cl)c1,71.2% (active)
16,COc1ccc(/C=C/c2c[n+]([O-])ccc2[N+](=O)[O-])cc1,63.9%
17,CS(=O)(=O)OCCCN(CCCOS(C)(=O)=O)c1ccc(C=Nc2ccc(-c3csc(COc4ccc(Br)cc4Br)n3)cc2)cc1,90% (active)
18,O=C(Nc1ccccc1-c1nn(C(=S)Nc2ccccc2)c(=S)n(C(=S)Nc2ccccc2)c1=O)C(F)(F)F,46.5%
19,Cc1ccc(N=C(N)NN=C(c2ccc(Cl)cc2)c2ccc(Cl)cc2)cc1,57.6%
20,Cc1cccc(C)c1N1C(=O)C(=O)C(c2nc3ccccc3s2)/C(=N/NC(=O)c2ccccc2O)C1=O (stereo not given),48.9%

row,SMILES,growth inhibition
1,CN(C)CC1CC/C(=C\c2ccc(O)cc2)C1=O (stereo not given),91.6% (active)
2,CCCCCC=C(c1cc(Br)cc(C(=O)O)c1O)c1cc(Br)cc(C(=O)O)c1O,82.8% (active)
3,CCS(CC)(CC)CC1CCCC2=CCC(P(=O)(c3ccccc3)c3ccccc3)CC21 (stereo not given),87.8% (active)
4,Cc1c[n+](=O)c2ccccc2n1[O-],-20.4%
5,O=C1CC(=S)NC(=S)N1,-15%
6,CC1=NN(C(=O)c2ccc(Cl)cc2)C(=O)C1N=Nc1ccc(S(=O)(=O)Nc2ncccn2)cc1 (stereo not given),10.8%
7,COC(=O)c1cc(=O)n(-c2ccccc2OC)c(SC)n1,92.5% (active)
8,CCCCN(CCCC)Cc1ccc(NC(C(=O)c2ccccc2)c2ccccc2)cc1 (stereo not given),93.8% (active)
9,Cn1cc(/C=C/[N+](=O)[O-])c2ccc(OCc3ccccc3)cc21,10.2%
10,O=C(c1ccc([N+](=O)[O-])cc1)N1CCCSC1=S,31.6%
11,CCCCCCCCC(=O)NCCN(CCN)C(=O)CCCCCCCC,91.7% (active)
12,Cc1nc2sc3c(c2c2nnnn12)CCCC3,53%
13,CCC(CC)(C(=O)Nc1ccc2c(c1)c(=O)c1ccccc1n2C)C(=O)Nc1ccc2c(c1)c(=O)c1ccccc1n2C,70.8% (active)
14,Cc1ccccc1N1CCN(c2c3c(nc4ccccc24)CCCCC3)CC1,97.2% (active)
15,O=C(Nc1ccccc1)c1cc(Cl)ccc1O,71.8% (active)
16,CCCCCCCCCCCCCCCCCCOP(=O)([O-])OC1CC[N+](C)(C)CC1,91% (active)
17,CN(C)c1ccc(C(O)(Cc2cccc(C#N)c2)c2ccc(N(C)C)cc2)cc1,52.8%
18,CC(=O)N1CCC(Cc2ccccc2)CC1,11.2%
19,O=[N+]([O-])c1ccc(-n2ncc3cccnc32)c([N+](=O)[O-])c1,99.3% (active)
20,CC(C)OC(=O)c1ccc(NCC2=CC(=O)C=CC2=O)cc1Cl,91.2% (active)

# Test: NCI Yeast Anticancer Drug Screen. Data for the cln2 rad14 strain (AID 165);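 note: 0% = growth equal to vehicle treated cultures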
# Conditions: S. cerevisiae cln2 rad14 strain, at 5.0 µM (retest, dose inferred, filed as 0.5), active compounds read high
# Summary of the method: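 Each compound was tested on cln2 rad14 yeast. Inhibition of growth was calculated against vehicle-exposed controls.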
row,SMILES,growth inhibition
1,OC1C2COc3nc4ccccc4n3C(O2)C1O (stereo not given),-60%
2,CN(C)CC1Cc2ccsc2C1=O (stereo not given),1%
3,CCCC(O)C[N+](=O)[O-] (stereo not given),-1%
4,CC1=NC(C)=C(/C(C)=N/NC(=O)c2ccccc2O)C(C)/C1=C(/C)NNC(=O)c1ccccc1O (stereo not given),-2%
5,O=[N+]([O-])c1cccc(S(=O)(=O)N/N=C/c2cc(I)cc([N+](=O)[O-])c2O)c1,-1%
6,CNC(=O)OC(C)CN1c2ccccc2Sc2ccc(Cl)cc21 (stereo not given),19%
7,O=[N+]([O-])c1ccc(NSc2ccccc2)cc1,21%
8,CCOc1ccc2c(c1)nc1ccccc1[n+]2CC,2%
9,O=C1C=CC(=O)c2c(O)c(N3CCN(CCO)CC3)c(Cl)c(O)c21,26%
10,O=C1CSC(c2cccc([N+](=O)[O-])c2)N1c1ccc(-c2ccc(-n3c(-c4ccccc4)nc4ccccc4c3=O)cc2)cc1 (stereo not given),26%
11,CCC(=O)c1ccc2ccc3ccccc3c2c1,4%
12,N#CSCc1c(Cl)cccc1Cl,68%
13,O=[N+]([O-])/C(C(Cl)=C(Cl)Cl)=C(/Sc1ccccc1)N1CCOCC1,-7%
14,COc1c2occc2c(OC)c2c(C)c(C(=O)OCCN3CCOCC3)oc12,-4%
15,COc1cnn(-c2ccccc2)c(=O)c1SCc1ccc(Cl)c(Cl)c1,-6%
16,COc1ccc(/C=C/c2c[n+]([O-])ccc2[N+](=O)[O-])cc1,12%
17,CS(=O)(=O)OCCCN(CCCOS(C)(=O)=O)c1ccc(C=Nc2ccc(-c3csc(COc4ccc(Br)cc4Br)n3)cc2)cc1,0%
18,O=C(Nc1ccccc1-c1nn(C(=S)Nc2ccccc2)c(=S)n(C(=S)Nc2ccccc2)c1=O)C(F)(F)F,7%
19,Cc1ccc(N=C(N)NN=C(c2ccc(Cl)cc2)c2ccc(Cl)cc2)cc1,8%
20,Cc1cccc(C)c1N1C(=O)C(=O)C(c2nc3ccccc3s2)/C(=N/NC(=O)c2ccccc2O)C1=O (stereo not given),21%

row,SMILES,growth inhibition
1,CN(C)CC1CC/C(=C\c2ccc(O)cc2)C1=O (stereo not given),24%
2,CCCCCC=C(c1cc(Br)cc(C(=O)O)c1O)c1cc(Br)cc(C(=O)O)c1O,2%
3,CCS(CC)(CC)CC1CCCC2=CCC(P(=O)(c3ccccc3)c3ccccc3)CC21 (stereo not given),5%
4,Cc1c[n+](=O)c2ccccc2n1[O-],8%
5,O=C1CC(=S)NC(=S)N1,-5%
6,CC1=NN(C(=O)c2ccc(Cl)cc2)C(=O)C1N=Nc1ccc(S(=O)(=O)Nc2ncccn2)cc1 (stereo not given),-6%
7,COC(=O)c1cc(=O)n(-c2ccccc2OC)c(SC)n1,-8%
8,CCCCN(CCCC)Cc1ccc(NC(C(=O)c2ccccc2)c2ccccc2)cc1 (stereo not given),-1%
9,Cn1cc(/C=C/[N+](=O)[O-])c2ccc(OCc3ccccc3)cc21,10%
10,O=C(c1ccc([N+](=O)[O-])cc1)N1CCCSC1=S,21%
11,CCCCCCCCC(=O)NCCN(CCN)C(=O)CCCCCCCC,-24%
12,Cc1nc2sc3c(c2c2nnnn12)CCCC3,4%
13,CCC(CC)(C(=O)Nc1ccc2c(c1)c(=O)c1ccccc1n2C)C(=O)Nc1ccc2c(c1)c(=O)c1ccccc1n2C,-4%
14,Cc1ccccc1N1CCN(c2c3c(nc4ccccc24)CCCCC3)CC1,-3%
15,O=C(Nc1ccccc1)c1cc(Cl)ccc1O,24%
16,CCCCCCCCCCCCCCCCCCOP(=O)([O-])OC1CC[N+](C)(C)CC1,96% (active)
17,CN(C)c1ccc(C(O)(Cc2cccc(C#N)c2)c2ccc(N(C)C)cc2)cc1,-2%
18,CC(=O)N1CCC(Cc2ccccc2)CC1,-55%
19,O=[N+]([O-])c1ccc(-n2ncc3cccnc32)c([N+](=O)[O-])c1,-1%
20,CC(C)OC(=O)c1ccc(NCC2=CC(=O)C=CC2=O)cc1Cl,61%
